{
  "source": "the OligoGym collection",
  "data": [
    {"target": "PRUNE", "assay": "pooled miR-30 sensor sort-seq; sequence = guide strand", "details": "shRNA", "values": [
      {"sequence": "TATTCGTGCTACATGAGGCTGA", "sensor-assay potency score (higher = more potent)": 0.818},
      {"sequence": "TTTATGAGAACAGTATACCAGA", "sensor-assay potency score (higher = more potent)": -0.563},
      {"sequence": "TTACCTTCCACATAGCTACAGA", "sensor-assay potency score (higher = more potent)": -0.331},
      {"sequence": "TAATAGTATAACAAAATGCAAA", "sensor-assay potency score (higher = more potent)": -1.31},
      {"sequence": "TGTCTATAGATAGTCTTCTGGT", "sensor-assay potency score (higher = more potent)": -0.567},
      {"sequence": "TTTCTTTCGAGAGACCTGGGTG", "sensor-assay potency score (higher = more potent)": -0.0186}
    ]},
    {"target": "PSD4", "assay": "pooled miR-30 sensor sort-seq; sequence = guide strand", "details": "shRNA", "values": [
      {"sequence": "TCACTCTTTACTTCCTCGCCTG", "sensor-assay potency score (higher = more potent)": -0.455},
      {"sequence": "TTAAGCAGCATGATTGCACATG", "sensor-assay potency score (higher = more potent)": -0.729},
      {"sequence": "TTTTCTTCAAGGAACTTGGCTG", "sensor-assay potency score (higher = more potent)": -0.084},
      {"sequence": "TAGCTAGCTTGTCTCCAGCTGG", "sensor-assay potency score (higher = more potent)": -0.572},
      {"sequence": "TTACCTCTCTATCCTCTCCAGT", "sensor-assay potency score (higher = more potent)": -0.76},
      {"sequence": "TTGCGCTTCACCTTGGCCGTGG", "sensor-assay potency score (higher = more potent)": 0.0843},
      {"sequence": "TCTTCTTGCCGTCTGCATCTTG", "sensor-assay potency score (higher = more potent)": -0.456},
      {"sequence": "AAGGTGTGGAACATCTTCCAGC", "sensor-assay potency score (higher = more potent)": -0.755},
      {"sequence": "TTTCCCTTGGGCACTCTCCTGG", "sensor-assay potency score (higher = more potent)": -0.299},
      {"sequence": "TGCACGTAGGTCTCGTAGCGGG", "sensor-assay potency score (higher = more potent)": -1.25},
      {"sequence": "TAAGGTGTGGAACATCTTCCAG", "sensor-assay potency score (higher = more potent)": -1.04}
    ]},
    {"target": "PSG2", "assay": "pooled miR-30 sensor sort-seq; sequence = guide strand", "details": "shRNA", "values": [
      {"sequence": "TAGAAGCAGAGACTTTGACTGT", "sensor-assay potency score (higher = more potent)": -0.247},
      {"sequence": "TTGACTGTCAACGATGTGGAGC", "sensor-assay potency score (higher = more potent)": -0.475},
      {"sequence": "TAAAAGTGATGCTGTGACCAGG", "sensor-assay potency score (higher = more potent)": -0.171},
      {"sequence": "AAACCTATGAGTCATAGGGAGG", "sensor-assay potency score (higher = more potent)": -1.86},
      {"sequence": "TTAAAAGTGATGCTGTGACCAG", "sensor-assay potency score (higher = more potent)": -0.575},
      {"sequence": "TTTCTCGTCCACTATATGCAGG", "sensor-assay potency score (higher = more potent)": -0.849},
      {"sequence": "TTCTTGTAGAAGCAGAGACTTT", "sensor-assay potency score (higher = more potent)": -1.51},
      {"sequence": "TAGAGGTTATCTCCTGAACGGT", "sensor-assay potency score (higher = more potent)": -0.865},
      {"sequence": "ACAAGTAGAGGTTATCTCCTGA", "sensor-assay potency score (higher = more potent)": 0.66},
      {"sequence": "TTTCGGACAGCTGAAACCTATG", "sensor-assay potency score (higher = more potent)": -1.61}
    ]},
    {"target": "PSIP1", "assay": "pooled miR-30 sensor sort-seq; sequence = guide strand", "details": "shRNA", "values": [
      {"sequence": "TTAATCTCAGCATGTATCCTTT", "sensor-assay potency score (higher = more potent)": 0.197},
      {"sequence": "TTCAACATCAAACCTATGCTTA", "sensor-assay potency score (higher = more potent)": 0.354},
      {"sequence": "TATCTATCTCCCATAAACCTTC", "sensor-assay potency score (higher = more potent)": -0.586},
      {"sequence": "TTAGTCACATCCTCATTGCTGG", "sensor-assay potency score (higher = more potent)": 0.128},
      {"sequence": "TTGAAAATATGCTACAACCATG", "sensor-assay potency score (higher = more potent)": -1.01},
      {"sequence": "TTATACAACATTGTAGACTTTT", "sensor-assay potency score (higher = more potent)": -0.451},
      {"sequence": "TTGATTGTTTAGTTGCTGCCTG", "sensor-assay potency score (higher = more potent)": 0.524},
      {"sequence": "TTAGTTACTAGTGCCTGCCTAT", "sensor-assay potency score (higher = more potent)": 0.32},
      {"sequence": "TTCATGGTCGGTATCTTCCTTT", "sensor-assay potency score (higher = more potent)": -0.126},
      {"sequence": "TTAAGTTTTAGTGACTTCCTAA", "sensor-assay potency score (higher = more potent)": -0.13},
      {"sequence": "TTGACTTGAAAATTTCACTTTT", "sensor-assay potency score (higher = more potent)": -0.471}
    ]}
  ]
}
